Values joined by “and” are separate entries in the source; they are usually repeats but may differ in a detail not shown here. Identical values can stand only once. Active and inactive are the calls of the source. The calls were made as follows: active = hit-call score of the fitted dose curve at least 0.9, where 1 is the maximum; inactive = score below 0.9.

Read-out in test [1]: TIMP metallopeptidase inhibitor 2 (TIMP2), TIMP2 (gene 7077)
Kind of test: BSK_KF3CT_TIMP2: BioMAP Diversity Plus: KF3CT Assay for TIMP metallopeptidase inhibitor 2 (TIMP2) Biomarker Activity (AID 2283071). Particulars: primary human keratinocytes with fibroblasts; actives raise or lower the signal. The method, boiled down: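 Co-culture of human primary keratinocytes and foreskin fibroblasts, measured 24 h after chemical dosing. TIMP-2 quantified by ELISA and fitted in both directions relative to DMSO. Cytotoxicity checked in parallel cultures by SRB total-protein staining.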

Read-out in test [2]: Transforming growth factor beta 1 (TGFb1), TGFB1 (gene 7040)
The experiment in a line: BSK_KF3CT_TGFb1: BioMAP Diversity Plus: KF3CT Assay for Transforming growth factor beta 1 (TGFb1) Biomarker Activity (AID 2283072). Particulars: primary human keratinocytes with fibroblasts; actives raise or lower the signal. The method, boiled down: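 Human keratinocyte/foreskin fibroblast co-culture; TGF-b1 measured by ELISA 24 h after dosing, fitted bidirectionally versus DMSO. Cytotoxicity checked in parallel cultures by total protein (SRB staining, 560 nm).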

Read-out in test [3]: C-C motif chemokine 2 (Homo sapiens) (UniProt P13500)
The experiment in a line: BSK_KF3CT_MCP1: BioMAP Diversity Plus: KF3CT Assay for Monocyte Chemoattractant Protein 1 (MCP1/CCL2) Biomarker Activity (AID 2283073). The conditions noted are these: primary human keratinocytes with fibroblasts; actives raise or lower the signal. Put shortly:
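Human keratinocyte plus foreskin fibroblast primary co-culture exposed to chemical for 24 h. MCP-1 levels measured by ELISA. Bidirectional curve fitting relative to DMSO negative control as baseline.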

Read-out in test [4]: Matrix Metallopeptidase 9 (MMP9), MMP9 (gene 4318)
Kind of test: BSK_KF3CT_MMP9: BioMAP Diversity Plus: KF3CT Assay for Matrix Metallopeptidase 9 (MMP9) Biomarker Activity (AID 2283074).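 As to AC50: MMP9 protein level quantified by ELISA in the co-culture.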 The conditions noted are these: primary human keratinocytes with fibroblasts; actives raise or lower the signal. Put shortly: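 Human keratinocyte and foreskin fibroblast co-culture exposed to chemicals for 24 h; MMP9 biomarker measured by ELISA, bidirectional fitting relative to DMSO; cytotoxicity tracked by SRB total protein staining in parallel cultures.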

Read-out in test [5]: urokinase plasminogen activator (uPA), PLAU (gene 5328)
The experiment in a line: BSK_KF3CT_uPA: BioMAP Diversity Plus: KF3CT Assay for urokinase plasminogen activator (uPA) Biomarker Activity (AID 2283075). Particulars: primary human keratinocytes with fibroblasts; actives raise or lower the signal. The method, boiled down: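 Primary human keratinocyte/foreskin fibroblast co-culture exposed to chemical; uPA measured by ELISA at 24 h. Bidirectional fit versus DMSO, with parallel SRB total-protein staining for cytotoxicity.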

Read-out in test [6]: CD40, CD40 (gene 958)
Kind of test: BSK_LPS_CD40: BioMAP Diversity Plus: LPS Assay for CD40 Biomarker Activity (AID 2283076). Particulars: primary human HUVEC with PBMC; actives raise or lower the signal. Put shortly:
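Primary human umbilical vein endothelial cells co-cultured with peripheral blood mononuclear cells, LPS-stimulated, were dosed with chemical and read 24 h later. CD40 levels were measured by ELISA and fitted bidirectionally against DMSO as negative control and baseline.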

Read-out in test [7]: E-selectin (Homo sapiens) (UniProt P16581)
The experiment in a line: BSK_LPS_Eselectin: BioMAP Diversity Plus: LPS Assay for Eselectin Biomarker Activity (AID 2283077). Particulars: primary human HUVEC with PBMC; actives raise or lower the signal. Put shortly:
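Human umbilical vein endothelial cells co-cultured with peripheral blood mononuclear cells under LPS stimulation; E-selectin measured by ELISA 24 h after chemical dosing. Activity fitted bidirectionally against DMSO as negative control and baseline.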

Read-out in test [8]: Interleukin-8 (IL8), CXCL8 (gene 3576)
The experiment in a line: BSK_LPS_IL8: BioMAP Diversity Plus: LPS Assay for Interleukin-8 (IL8) Biomarker Activity (AID 2283078). The conditions noted are these: primary human HUVEC with PBMC; actives raise or lower the signal. Put shortly: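 Human umbilical vein endothelial cells co-cultured with PBMC were stimulated with LPS; IL-8 levels were measured by ELISA 24 h after chemical dosing. Activity was fitted bidirectionally against DMSO as negative control and baseline.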

A short description of test [9]: BSK_LPS_SRB: Viability Assessment in the BioMAP Diversity Plus: LPS Assay (AID 2283079).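 Also: total protein by sulforhodamine B absorbance as a cytotoxicity measure; measured one day after compound addition; fitted in both directions against DMSO so loss or gain of signal counts.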 The conditions noted are these: primary human HUVEC with PBMC. The method, boiled down:
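Human umbilical vein endothelial cells co-cultured with PBMC (LPS system) were dosed for 24 h. Total protein was stained with 0.1% sulforhodamine B after 10% TCA fixation, read at 560 nm, and fitted bidirectionally against DMSO baseline.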

Read-out in test [10]: Interleukin-1 alpha (IL1a), IL1A (gene 3552)
The experiment in a line: BSK_LPS_IL1a: BioMAP Diversity Plus: LPS Assay for Interleukin-1 alpha (IL1a) Biomarker Activity (AID 2283080). The conditions noted are these: primary human HUVEC with PBMC; actives raise or lower the signal. Put shortly:
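Human umbilical vein endothelial cells co-cultured with peripheral blood mononuclear cells were LPS-stimulated and exposed to test chemicals for 24 h. IL-1 alpha was quantified by ELISA, with bidirectional curve fitting against DMSO as the negative control and baseline.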

Read-out in test [11]: Monocyte Chemoattractant Protein-1 (MCP1), CCL2 (gene 6347)
Kind of test: BSK_LPS_MCP1: BioMAP Diversity Plus: LPS Assay for Monocyte Chemoattractant Protein-1 (MCP1) Biomarker Activity (AID 2283081).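 As to AC50: secreted MCP-1 protein quantified by ELISA in culture supernatant.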 Particulars: primary human HUVEC with PBMC; actives raise or lower the signal. Put shortly: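 HUVEC plus PBMC co-culture (human primary cells, LPS system) exposed to test chemical for 24 h; MCP-1 measured by ELISA. Bidirectional curve fitting against DMSO baseline; parallel SRB total-protein staining flags overt cytotoxicity.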

Test [12] is described as follows: BSK_LPS_PGE2: BioMAP Diversity Plus: LPS Assay for Prostaglandin E2 (PGE2) Biomarker Activity (AID 2283082). The conditions noted are these: primary human HUVEC with PBMC; actives raise or lower the signal. The method, boiled down:
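HUVEC plus human PBMC co-culture stimulated with LPS; secreted PGE2 quantified by ELISA 24 h after chemical dosing. Activity fitted bidirectionally against DMSO baseline; parallel SRB staining (0.1% SRB after 10% TCA fixation, 560 nm) flags overt cytotoxicity.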

Read-out in test [13]: Macrophage colony-stimulating factor (MCSF), CSF1 (gene 1435)
The experiment in a line: BSK_LPS_MCSF: BioMAP Diversity Plus: LPS Assay for Macrophage colony-stimulating factor (MCSF) Biomarker Activity (AID 2283083). The conditions noted are these: primary human HUVEC with PBMC; actives raise or lower the signal. Put shortly: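 Human umbilical vein endothelial cells co-cultured with peripheral blood mononuclear cells were exposed to compound for 24 h. M-CSF levels were measured by ELISA, and bidirectional curve fitting used DMSO as the negative control and baseline.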

Read-out in test [14]: Tissue Factor, F3 (gene 2152)
The experiment in a line: BSK_LPS_TissueFactor: BioMAP Diversity Plus: LPS Assay for Tissue Factor Biomarker Activity (AID 2283084). The conditions noted are these: primary human HUVEC with PBMC; actives raise or lower the signal. Put shortly: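 Human umbilical vein endothelial cells co-cultured with peripheral blood mononuclear cells were dosed and stimulated with LPS. Cell-surface CD142 was quantified by ELISA at 24 h. Activity was fitted bidirectionally against DMSO baseline.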

Read-out in test [15]: Tumor necrosis factor (Homo sapiens) (UniProt P01375)
The experiment in a line: BSK_LPS_TNFa: BioMAP Diversity Plus: LPS Assay for Tumour Necrosis Factor alpha (TNFa) Biomarker Activity (AID 2283085).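 As to AC50: TNFa protein level quantified by ELISA in the co-culture.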 The conditions noted are these: primary human HUVEC with PBMC; actives raise or lower the signal. The method, boiled down: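 Human umbilical vein endothelial cells co-cultured with PBMC and stimulated with LPS. TNFa was measured by ELISA 24 h after chemical dosing, fitted bidirectionally relative to DMSO.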

Read-out in test [16]: Vascular cell adhesion molecule 1 (VCAM1), VCAM1 (gene 7412)
Kind of test: BSK_LPS_VCAM1: BioMAP Diversity Plus: LPS Assay for Vascular cell adhesion molecule 1 (VCAM1) Biomarker Activity (AID 2283086). The conditions noted are these: primary human HUVEC with PBMC; actives raise or lower the signal. Put shortly: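 Human umbilical vein endothelial cells co-cultured with PBMC and stimulated with LPS; VCAM-1 measured by ELISA 24 h after dosing. Bidirectional curve fitting against DMSO baseline; cytotoxicity tracked in parallel by SRB total-protein staining.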

Read-out in test [17]: CD38, CD38 (gene 952)
The experiment in a line: BSK_SAg_CD38: BioMAP Diversity Plus: SAg Assay for CD38 Biomarker Activity (AID 2283087). Particulars: primary human HUVEC with PBMC; actives raise or lower the signal. Put shortly:
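Human HUVEC plus PBMC co-culture stimulated with superantigen; CD38 measured by ELISA 24 h after chemical dosing. Fluorescence read-out, bidirectional fit against DMSO; cytotoxicity tracked in parallel by SRB and Alamar Blue.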

Read-out in test [18]: CD40, CD40 (gene 958)
Kind of test: BSK_SAg_CD40: BioMAP Diversity Plus: SAg Assay for CD40 Biomarker Activity (AID 2283088). Particulars: primary human HUVEC with PBMC; actives raise or lower the signal. Put shortly: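 Human umbilical vein endothelial cells co-cultured with PBMC; CD40 levels measured by ELISA with fluorescence read-out 24 h after chemical dosing. Gain or loss of signal fitted bidirectionally against DMSO baseline.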

Read-out in test [19]: CD69, CD69 (gene 969)
The experiment in a line: BSK_SAg_CD69: BioMAP Diversity Plus: SAg Assay for CD69 Biomarker Activity (AID 2283089).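 As to AC50: cell surface CD69 protein quantified by ELISA with fluorescence detection.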 Particulars: primary human HUVEC with PBMC; actives raise or lower the signal. The method, boiled down: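 Values derive from bidirectional fitting relative to DMSO vehicle. Cells: umbilical vein endothelium plus peripheral blood mononuclear cells, treated 24 h before fluorescent ELISA for CD69.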

Sequence of E-selectin (Homo sapiens) (P16581 whole entry, looked up): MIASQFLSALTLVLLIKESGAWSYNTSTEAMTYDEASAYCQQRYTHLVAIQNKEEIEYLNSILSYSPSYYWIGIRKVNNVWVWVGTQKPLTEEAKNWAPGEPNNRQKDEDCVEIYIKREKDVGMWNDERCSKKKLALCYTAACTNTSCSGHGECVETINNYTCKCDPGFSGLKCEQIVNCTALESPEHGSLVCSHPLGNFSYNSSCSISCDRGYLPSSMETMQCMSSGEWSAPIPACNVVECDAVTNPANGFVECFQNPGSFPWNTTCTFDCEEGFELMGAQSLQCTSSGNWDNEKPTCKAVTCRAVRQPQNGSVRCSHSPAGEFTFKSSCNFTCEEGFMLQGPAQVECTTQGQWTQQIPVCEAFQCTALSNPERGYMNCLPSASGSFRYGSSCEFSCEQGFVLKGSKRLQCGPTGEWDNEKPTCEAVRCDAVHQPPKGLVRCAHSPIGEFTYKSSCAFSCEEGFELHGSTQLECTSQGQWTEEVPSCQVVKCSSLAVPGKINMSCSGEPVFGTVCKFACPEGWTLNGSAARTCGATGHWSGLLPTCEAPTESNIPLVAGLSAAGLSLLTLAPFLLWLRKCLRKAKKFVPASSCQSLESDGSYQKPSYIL
Sequence of Tumor necrosis factor (Homo sapiens) (P01375 whole entry, looked up): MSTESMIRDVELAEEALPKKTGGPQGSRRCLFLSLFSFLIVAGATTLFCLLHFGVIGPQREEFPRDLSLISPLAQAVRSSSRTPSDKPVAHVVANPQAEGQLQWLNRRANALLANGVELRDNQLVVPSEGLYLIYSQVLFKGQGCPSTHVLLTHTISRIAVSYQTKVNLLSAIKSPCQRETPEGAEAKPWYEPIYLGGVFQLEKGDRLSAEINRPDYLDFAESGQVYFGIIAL

In general, AC50 refers to the concentration at which the activity in the assay is half-maximal. Turning to `C#C[C@]1(O)CC[C@H]2[C@@H]3CCc4cc(OC)ccc4[C@H]3CC[C@@]21C`, the AC50 is 5.41 µM (active) in test [1]; 2.14 µM (active) in test [2]; 7.71 µM (active) in test [4]; 9.89 µM (active) in test [5]; 20 µM (active) in test [6]; 31.1 µM (active) in test [10]. Also, the AC50 in test [11] was 18.5 nM (active); in test [15] it was 34.6 µM (active); in test [17] it was 27.1 µM (active); in test [19] it was 15.2 µM (active). Moreover, the outcome in test [3], in test [7], in [8], in test [9], in [12] and in test [13] was inactive. Further, the result in test [14], in test [16] and in test [18] was inactive.
As to `FC(F)(F)C(F)(F)C(F)(F)C(F)(F)CCI`, the outcome in test [1], in test [3], in [4], in test [5], in test [6] and in test [7] was inactive. The result in test [8], in test [9], in [10], in [11], in [12] and in test [13] was inactive. Also, the outcome in test [14], in test [15], in test [16], in [17], in [18] and in test [19] was inactive.
For `C=CC/C=C/C/C=C/C/C=C/C`, the result in test [1], in test [2], in [3], in test [4], in [5] and in test [6] was inactive. Moreover, the outcome in [7], in [8], in test [9], in test [10], in test [11] and in test [12] was inactive. Also, the outcome in [13], in test [14], in test [16], in [17], in [18] and in [19] was inactive. Also, the AC50 in test [15] is 0.628 µM (active).
For `OCC(F)(F)C(F)(F)C(F)(F)C(F)(F)C(F)(F)C(F)(F)F`, the result in [1], in test [3], in test [4], in test [5], in test [6] and in [7] was inactive. In addition, the outcome in test [8], in test [9], in [10], in test [11], in test [12] and in [13] was inactive. The result in [14], in [15], in test [16], in [18] and in [19] was inactive. The AC50 in test [17] is 9.86 µM (active) and 5.95 µM (active).
For the compound `CC(CCl)OP(=O)(OC(C)CCl)OC(C)CCl` (centres undefined), the outcome in test [1], in test [2], in test [3], in test [4], in [5] and in test [6] was inactive. In addition, the outcome in test [7], in test [8], in test [9], in test [10], in [11] and in test [12] was inactive. The result in test [14], in [15], in test [16], in [17], in test [18] and in test [19] was inactive.
For `O=C(O)C(F)(F)C(F)(F)C(F)(F)F`, the outcome in test [1], in test [3], in test [4], in test [5], in [6] and in test [7] was inactive. Further, the result in [8], in [9], in test [10], in [11], in test [12] and in test [14] was inactive. The result in test [15], in test [16], in [17], in test [18] and in [19] was inactive.

The values above are taken from PubChem BioAssay (EPA / NIEHS).
